From PubChem BioAssay (NCATS) come the findings set out here.

Assay [1] relates to Zika virus NS2B-NS3 protease (linked). Kind of assay: 384 well plate NINDS AMC confirmatory qHTS for Zika virus inhibitors (AID 1347163). Also: nearly all actives have a fitted effect of over 50% in size. Also: potency is read from the fitted curve at half-maximal effect.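 As to activity change, negative = inhibition: linked protease at 5 30 or 60 nM final depending on run; fluorescence of AMC released from Ac-VKTGKR-AMC peptide cleaved by the protease; top concentration of the series differs between compounds; 0% = no-inhibitor control and -100% = no-enzyme control.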 In outline:
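Linked NS2B-NS3 protease (final 5 nM, 30 nM or 60 nM) was preincubated with compounds (final up to 1 mM) for ~15 minutes. Ac-VKTGKR-AMC substrate (final 30 microM) then reacted for 25 minutes at room temperature in the dark. Fluorescence (ex 355/em 460 nm) was normalized to no-enzyme and no-inhibitor controls.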
(In qHTS, concentration-response curves come from the screen itself.)

A short description of assay [2]: Tertiary RLuc qRT-PCR qHTS assay for Zika virus inhibitors (AID 1347169). Also: potency is read from the fitted curve at half-maximal effect; nearly all actives have a fitted effect of over 55% in size. In short, it runs like this:
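Vero, 1,000 cells/well, o/n 37 C; cpd pinned in DMSO; ZIKV-RLuc Cambodian, MOI 1-2, 48-72 h 37 C; live-cell RLuc substrate, lum read at 1-1.5 h.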

Assay [3] is described as follows: Confirmation and Secondary Assay for Modulators of Hemoglobin Beta Chain Splicing at IVS2 654 locus (AID 910).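 Also: HeLa cells stably carrying EGFP split by mutant beta-globin IVS2-654 intron; per-well total GFP intensity by laser scanning cytometry after 2-day treatment; % of control where 0% means no effect.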 In outline: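 Readout: per-well total peak green fluorescence (488 nm ex, 500–520 nm em) from objects 5–250 µm, reflecting correct splicing of an EGFP-654 reporter. Compounds were applied for 2 days at 37 °C to overnight-plated HeLa EGFP-654 cells; controls were DMSO and 500 nM IVS2-654 PNA.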

Assay [4] in a line: Confirmation and Secondary Assay for Modulators of Hemoglobin Beta Chain Splicing at IVS2 705 locus (AID 930).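 Also: HeLa cells stably expressing the EGFP-705 splicing reporter; GFP fluorescence per well restored by corrected splicing of the IVS2-705 intron in EGFP; % of control where 0% means no effect.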 In short, it runs like this:
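Per-well GFP, captured at 1 x 8 µm resolution with 488 nm excitation, served as the read-out for HeLa EGFP-705 cells incubated 2 days with test compound versus DMSO.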

A further assay deals with AS120. Kind of assay: qHTS profiling for inhibitors of Plasmodium falciparum proliferation (AID 504749). Also: nearly all actives have a fitted effect of over 60% in size. Also: potency is read from the fitted curve at half-maximal effect. The note with it: P. falciparum in erythrocytes, SYBR Green DNA, 72 h; series mostly up to 28.7 µM. In outline:
(§1)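 Infected RBCs, 0.3% parasitemia/2.5% Hct final; cpd 72 h, 37 C, 5% CO2; lysis buffer with saponin/triton/SYBR Green I, o/n RT dark; FI 485/535; norm. to artemisinin (0.29 uM) and DMSO.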

The next assay deals with CP185. The assay is described as above. Conditions: P. falciparum in erythrocytes, SYBR Green DNA, 72 h; series mostly up to 28.7 µM. In short, it runs like this:
as §1

In a further assay the test system is CP192. The assay is described as above. The note with it: P. falciparum in erythrocytes, SYBR Green DNA, 72 h; series mostly up to 28.7 µM. In outline:
as §1

The subject of the next assay is CP194. The description is as above. The note with it: P. falciparum in erythrocytes, SYBR Green DNA, 72 h; series mostly up to 28.7 µM. In short, it runs like this:
as §1

For a further assay, the system named is CP201. The assay is described as above. The note with it: P. falciparum in erythrocytes, SYBR Green DNA, 72 h; series mostly up to 28.7 µM. In short, it runs like this: as §1
The next assay has as its system CP203. The assay is described as above. Conditions: P. falciparum in erythrocytes, SYBR Green DNA, 72 h; series mostly up to 28.7 µM. In short, it runs like this:
as §1

The subject of the next assay is CP247. The description is as above. The note with it: P. falciparum in erythrocytes, SYBR Green DNA, 72 h; series mostly up to 28.7 µM. In short, it runs like this: as §1
The next assay has as its system CP286. Described as above. Conditions: P. falciparum in erythrocytes, SYBR Green DNA, 72 h; series mostly up to 28.7 µM. In short, it runs like this:
as §1

The next assay concerns DFO2036. The description is as above. The note with it: P. falciparum in erythrocytes, SYBR Green DNA, 72 h; series mostly up to 28.7 µM. In outline:
as §1

In another assay the test system is ICS. The assay is described as above. The note with it: P. falciparum in erythrocytes, SYBR Green DNA, 72 h; series mostly up to 28.7 µM. In short, it runs like this: as §1
Another assay deals with PC49. The description is as above. Conditions: P. falciparum in erythrocytes, SYBR Green DNA, 72 h; series mostly up to 28.7 µM. In short, it runs like this:
as §1

Assay [5] addresses Mitogen-activated protein kinase 10 (Mus musculus) (UniProt Q61831). The assay is described as follows: JNK3 AlphaScreen Assay (AID 530; active = well fitted curve in either direction with a large enough effect, not every such curve was filed as active;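 also: kinase came from lysate of stimulated human HepG2 cells; signal reports phosphorylation of biotinylated GST-cJun 1-79 at Ser73 with 10 µM ATP; % is scaled to controls: 0 for no effect and ±100 for the full control effect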). In short, it runs like this: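 Compound titrations were preincubated 15 minutes at room temperature with substrate, antibody and pre-activated JNK3-containing HepG2 lysate. Reactions were started with 10 uM ATP and stopped with EDTA-containing bead buffer for AlphaScreen detection.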
(Bead proximity is the source of the signal in Alpha formats.)

Assay [6] addresses Cytochrome P450 2C19 (Homo sapiens) (UniProt P33261). The assay is described as follows: qHTS Assay for Inhibitors and Substrates of Cytochrome P450 2C19 (AID 899). Also: potency is read from the fitted curve at half-maximal effect; nearly all actives have a fitted effect of over 60% in size. In outline:
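Reactions contain 5nM enzyme, 10uM Luciferin-H EGE (KM) and 50mM KPO4; compound preincubates 10 min at 37C, NADPH regeneration starts turnover for 60 min. Luminescence after detection reagent gives activity.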

The target in assay [7] is DNA dC->dU-editing enzyme APOBEC-3G (Homo sapiens) (UniProt Q9HC16). Kind of assay: qHTS for inhibitors of Vif-A3G interactions: Validation (AID 588379). Also: 0% is about no effect. In outline: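 HeLa cells stably expressing Vif and A3G-eYFP, 700 cells/well, incubated overnight at 37 deg C, then exposed to compound overnight at 37 deg C. Inhibition of Vif-mediated degradation read as increased yellow fluorescence (Ex 488/Em 500-530) by laser-scanning cytometry.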

Assay [8] is described as follows: AP1 Signaling Pathway (AID 357; active = well fitted curve in either direction with a large enough effect, not every such curve was filed as active;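 also: ME-180 reporter cells stimulated with EGF at its EC50 level; % is scaled to controls: 0 for no effect and ±100 for the full control effect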). Conditions: ME-180 (cervical carcinoma) AP-1-bla reporter, EGF-induced, beta-lactamase ratio, 5 h. In outline: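 Beta-lactamase reporter under AP-1 response element, ME-180 background. Stimulus: EC50 EGF. Compound exposure 5 h, 37 °C. Detection: CCF4, 2.5 h RT, 460/530 nm. Values: AC50 from titration.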
Assay [9] deals with Cytochrome P450 1A2 (Homo sapiens) (UniProt P05177). Kind of assay: p450-cyp1a2 (AID 410; calls by dose curve; also: potency is read from the fitted curve at half-maximal effect;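 as to activity change, negative = inhibition: -100% = full effect of reference inhibitor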). In outline:
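Luminescent readout of luciferin formed from Luciferin-ME by human CYP1A2; data normalized against complete inhibition by 57 uM furafylline. Enzyme 20nM, substrate 100uM at Km, 100mM KPO4 buffer, 60 min reaction at room temperature.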

Structures are written as SMILES. Several values for one entry are separate records, joined by “and”; a condition that tells them apart may be missing. Identical values can stand only once. Values without a mark were called inactive. Records with an inconclusive call do not appear. Activity calls are given as the source filed them. Unless noted, calls follow the shape of the dose curve; as a rule, active = well fitted curve in the direction sought with a large enough effect; inconclusive = small, poorly fitted or top-dose-only effect, or another doubt; inactive = no such curve, though single readings can be large; an effect the other way counts as inactive or inconclusive.

Cytochrome P450 2C19 (Homo sapiens), sequence (P33261 whole entry, looked up): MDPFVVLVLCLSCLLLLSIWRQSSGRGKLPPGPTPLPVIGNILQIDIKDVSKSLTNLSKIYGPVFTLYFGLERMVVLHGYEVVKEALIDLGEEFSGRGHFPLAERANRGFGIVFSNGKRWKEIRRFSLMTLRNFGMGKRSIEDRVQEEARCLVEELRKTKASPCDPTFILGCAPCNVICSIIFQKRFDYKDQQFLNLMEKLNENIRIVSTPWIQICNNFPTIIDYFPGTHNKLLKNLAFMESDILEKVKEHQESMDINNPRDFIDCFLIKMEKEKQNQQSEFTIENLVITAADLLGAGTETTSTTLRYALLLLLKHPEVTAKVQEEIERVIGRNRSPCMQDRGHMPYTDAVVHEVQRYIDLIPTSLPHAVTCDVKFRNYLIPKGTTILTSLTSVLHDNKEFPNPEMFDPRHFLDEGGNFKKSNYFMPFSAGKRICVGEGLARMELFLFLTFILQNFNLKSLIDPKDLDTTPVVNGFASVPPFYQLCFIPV
Cytochrome P450 1A2 (Homo sapiens), sequence (P05177 whole entry, looked up): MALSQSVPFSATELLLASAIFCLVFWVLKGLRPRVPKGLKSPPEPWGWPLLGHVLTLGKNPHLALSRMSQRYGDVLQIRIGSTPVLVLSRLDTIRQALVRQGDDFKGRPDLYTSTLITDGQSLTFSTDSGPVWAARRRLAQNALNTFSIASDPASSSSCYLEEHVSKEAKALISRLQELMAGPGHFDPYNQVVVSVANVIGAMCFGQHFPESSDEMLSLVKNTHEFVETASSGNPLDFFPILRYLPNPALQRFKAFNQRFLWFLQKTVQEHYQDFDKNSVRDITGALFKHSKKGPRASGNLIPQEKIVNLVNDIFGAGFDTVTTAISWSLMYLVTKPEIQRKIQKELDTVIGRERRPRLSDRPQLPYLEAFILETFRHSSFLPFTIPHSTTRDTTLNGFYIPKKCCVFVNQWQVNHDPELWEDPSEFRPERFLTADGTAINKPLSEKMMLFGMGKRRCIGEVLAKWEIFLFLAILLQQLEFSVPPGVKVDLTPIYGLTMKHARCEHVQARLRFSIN
DNA dC->dU-editing enzyme APOBEC-3G (Homo sapiens), sequence (Q9HC16 whole entry, looked up): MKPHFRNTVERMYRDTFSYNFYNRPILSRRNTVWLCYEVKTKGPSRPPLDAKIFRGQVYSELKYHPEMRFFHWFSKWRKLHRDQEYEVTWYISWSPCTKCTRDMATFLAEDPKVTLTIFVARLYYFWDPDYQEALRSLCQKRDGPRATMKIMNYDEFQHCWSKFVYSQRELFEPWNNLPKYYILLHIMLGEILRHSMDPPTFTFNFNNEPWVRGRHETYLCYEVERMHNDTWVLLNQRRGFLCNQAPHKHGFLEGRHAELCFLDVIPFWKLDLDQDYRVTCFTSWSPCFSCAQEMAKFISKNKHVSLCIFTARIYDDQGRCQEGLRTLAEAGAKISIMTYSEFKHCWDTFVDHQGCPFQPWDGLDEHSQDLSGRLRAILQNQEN

Consider `CC[C@H](C)[C@H]1O[C@]2(CC[C@@H]1C)C[C@@H]1C[C@@H](C/C=C(\C)[C@@H](O[C@H]3C[C@H](OC)[C@@H](O[C@H]4C[C@H](OC)[C@@H](O)[C@H](C)O4)[C@H](C)O3)[C@@H](C)/C=C/C=C3\CO[C@@H]4[C@H](O)C(C)=C[C@@H](C(=O)O1)[C@]34O)O2`, for which the Potency entry in [1] was “inactive”. For the same compound, in assay [2], the Potency was 41.5 nM (active) and 2.62 µM (active).

Regarding `CCCCC(=O)N(Cc1ccc(-c2ccccc2-c2nn[nH]n2)cc1)C(C(=O)O)C(C)C` (stereo not drawn), the call in assay [3] and in assay [4] was inactive. The Potency result in the assay with AS120, with CP185, with CP192, in the assay on CP194, in the assay with CP201 and in the assay on CP203 was “inactive” each time. For the same compound, the Potency entry in the assay with CP247, in the assay on CP286, in the assay on DFO2036 and in the assay on PC49 was “inactive” throughout. Besides, the Potency with ICS was 7.94 µM (active).

On to `CN(Cc1ccc(C(=O)O)cc1)c1ccc(OCc2c(-c3c(Cl)cccc3Cl)noc2C2CC2)nc1C(F)(F)F`, for which, in [1], the Potency is 3.98 µM (active).

Consider `O=C(CC1NCCC[C@H]1O)Cn1cnc2cc(Br)c(Cl)cc2c1=O` (stereo partly drawn), for which the Potency is 2 µM (active) in the assay on AS120; 2.82 µM (active) in the assay on CP185; 3.38 µM (active) in the assay on CP192; 4.78 µM (active) in the assay with CP194; 3.38 µM (active) in the assay on CP201; 3.38 µM (active) in the assay on CP203. For the same compound, the Potency with CP247 was 2.24 µM (active); in the assay on CP286 it was 2 µM (active); in the assay on DFO2036 it was 2.82 µM (active); in the assay on ICS, 1.12 µM (active); in the assay with PC49, 1.78 µM (active).

Consider `Clc1ccccc1CNCC1CCC(CNCc2ccccc2Cl)CC1` (stereo not drawn), for which the Potency result in assay [5] and in assay [7] was “inactive” each time. Moreover, in assay [6], the Potency was 0.794 µM (active).

`O=C(O)c1ccc(O)c2ncc(N3CCCN(CCc4cccc5ccccc45)CC3)cc12`: the Potency in assay [2] is 6.58 µM (active).

With `Cc1nc2c(O)cccc2c(=O)[nH]1`, the Potency entry in [5] and in [7] was “inactive” each time. Moreover, in assay [6], the Potency is 0.398 µM (active).

For the compound `CN1CCN(CCC=C2c3ccccc3Sc3ccc(S(=O)(=O)N(C)C)cc32)CC1`, in [8] (at 38 µM (top of the series)), the activity change, negative = inhibition was 18.8%. For the same compound, the Potency entry in assay [9] is “inactive”. The call in assay [3] and in assay [4] was inactive. Also, the Potency with ICS is 7.94 µM (active).

Turning to `CC(C)=CCC/C(C)=C/CC/C(C)=C/CSc1ccccc1C(=O)O`, in assay [8] (at 38 µM (top of the series)), the activity change, negative = inhibition is 14.1%. Moreover, the Potency in assay [9] is 12.6 µM (active). The Potency entry in [5] is “inactive”.

Regarding `Nc1ncnc2c1c(I)cn2C1OC(CO)C(O)C1O` (stereo not drawn), the compound was called inactive in assay [3] and in assay [4].

As to `COc1cc(/C=C(\C#N)C(N)=O)cc(CSc2nc3ccccc3s2)c1O`, the Potency in assay [9] was 1.26 µM (active); in [6], 3.16 µM (active). Moreover, the Potency result in assay [7] is “inactive”.

For `CCOC(=O)CCC(=O)O[C@H]1[C@H](O[C@@H]2[C@@H](C)[C@H](O[C@H]3C[C@@](C)(OC)[C@@H](O)[C@H](C)O3)[C@@H](C)C(=O)O[C@H](CC)[C@@](C)(O)[C@H](O)[C@@H](C)C(=O)[C@H](C)C[C@@]2(C)O)O[C@H](C)C[C@@H]1N(C)C`, in assay [8] (at 17.2 µM (top of the series)), the activity change, negative = inhibition is -0.678%.
